# Shown are actives, neighbours in structure and some others; about 15% of the full set was active somewhere.
# DT40 TDP1 CPT = growth inhibition of DT40 Tdp1-/-;hTDP1 cells with camptothecin (screen for TDP1 inhibitors) | chicken DT40 Tdp1-/-;hTDP1 cells + 20 nM CPT, ATP luminescence, 48 h | Potency, µM (highest dose often 46.2 µM), for the others: at the highest dose activity change, negative = growth inhibition, usual class: inhibitors | 420,000 compounds, 12% hits | AID 686979; note: nearly all actives have a fitted effect of over 55% in size
#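 Chicken DT40 Tdp1-/- cells complemented with human TDP1, 400 cells/well, exposed to compounds plus 20 nM camptothecin for at least 48 h at 37 C; viability read as ATP content by CellTiter-Glo luminescence.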
# RORg inh = ROR gamma (mouse) transcription inhibition | AID 2551 | Drosophila S2 Gal4-RORgamma UAS-luciferase reporter, 20 h | Potency, µM (top dose mostly 53.6 µM), for the others: at the highest dose activity change, negative = inhibition, most hits filed as inhibitors | P51450 | 310,000 compounds, 5.4% hits; note: nearly all actives have a fitted effect of over 60% in size
# Target sequence (P51450 whole entry, looked up, the tested form may be a part): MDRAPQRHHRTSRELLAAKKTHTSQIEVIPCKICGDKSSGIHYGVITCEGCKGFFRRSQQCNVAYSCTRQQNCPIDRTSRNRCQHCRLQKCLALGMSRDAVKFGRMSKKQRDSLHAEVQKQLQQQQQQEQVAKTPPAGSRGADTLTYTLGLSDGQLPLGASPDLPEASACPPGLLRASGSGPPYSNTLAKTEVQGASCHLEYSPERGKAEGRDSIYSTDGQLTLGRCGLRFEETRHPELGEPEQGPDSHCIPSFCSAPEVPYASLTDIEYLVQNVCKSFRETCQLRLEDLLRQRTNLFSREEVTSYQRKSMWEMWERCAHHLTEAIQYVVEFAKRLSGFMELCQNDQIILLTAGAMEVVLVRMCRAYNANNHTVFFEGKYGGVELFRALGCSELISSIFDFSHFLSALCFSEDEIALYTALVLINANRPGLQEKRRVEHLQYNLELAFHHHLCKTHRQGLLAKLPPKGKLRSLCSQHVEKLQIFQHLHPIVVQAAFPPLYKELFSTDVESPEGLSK
#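 Drosophila S2 cells stably expressing Gal4-DBD/mouse RORγ fusion under metallothionein promoter plus UAS-luciferase; compound 1 h, then 700 uM CuSO4 induction for 20 h at ambient temperature; inhibition read as reduced luminescence.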
# TDP1 cell noCPT = qHTS for Inhibitors of human tyrosyl-DNA phosphodiesterase 1 (TDP1): qHTS in cells in absence of CPT. DT40 Tdp1-/- hTDP1 cells, no CPT, ATP luminescence, 48 h. Potency, µM (titrated, usually from 46.2 µM), for inactives: top-dose activity change, negative = growth inhibition, most hits filed as inhibitors. 420,000 compounds, 15% hits. AID 686978, 2013; note: nearly all actives have a fitted effect of over 55% in size
#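 Chicken DT40 Tdp1-/- cells complemented with human TDP1, screened without camptothecin (DMSO vehicle only), 400 cells/well. Compounds pin-transferred, cells incubated at 37 °C for at least 48 hr. Growth read as ATP-dependent luminescence (CellTiter-Glo, 30 min at RT).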
# 12-LOX inh = ALOX12 (human) lipoxygenase inhibition. 580,000 compounds, 1.1% hits. P18054. AID 1671190. Potency, µM (top dose mostly 108 µM), for inactives: at the top dose activity change, negative = inhibition, most hits filed as inhibitors. purified 12hLO, xylenol orange hydroperoxide absorbance
#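 Hydroperoxide product was detected by ferrous iron/xylenol orange as the 573 to 405 nm absorbance ratio. Arachidonic acid at 40 uM (final) was turned over for 30 min at room temperature by 150 nM human 12hLO, pH 7.0 Hepes buffer, after 15 min compound preincubation.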
# ELG1 DNA repair = blocks ELG1-dependent DNA repair in HEK293T cells; HEK293T ELG1-luciferase reporter, luminescence, 16 h; DNA damage induced by 5-fluorouridine; Potency, µM (highest dose often 46.1 µM), for inactives: at the highest dose activity change, negative = inhibition, most hits filed as inhibitors; AID 504467; 330,000 compounds, 2.3% hits; note: nearly all actives have a fitted effect of over 55% in size
#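 5-Fluorouridine DNA damage + compound/DMSO, 2,000 cells/well, 16 h, 37 °C/5% CO2. ONE-Glo, 30 min RT, luminescence. Readout = decrease in reporter signal.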
# VP16 counter = Gal4-VP16 reporter inhibition counter-screen; Drosophila S2 Gal4-VP16 UAS-luciferase, luminescence, 20 h; Potency, µM (doses to about 53.6 µM), for the others: top-dose activity, negative = inhibition, actives largely listed as inhibitors; 310,000 compounds, 3.5% hits;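 note: Gal4-VP16 expression switched on by copper sulfate through the metallothionein promoter; nearly all actives have a fitted effect of over 50% in size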
# Starred values were filed as active, the others as inactive; i = inactive; ? = inconclusive; / = no result shown; ! = not confirmed by another sample; [ ] = remark or other dose. Calls come from the whole dose curve; as a rule, active = well fitted curve in the direction sought with a large enough effect; inconclusive = small, poorly fitted or top-dose-only effect, or another doubt; inactive = no such curve, though single readings can be large; an effect the other way counts as inactive or inconclusive. % is set by controls: 0 for no effect and ±100 for the full control effect; potency is the fitted concentration of half-maximal effect.
SMILES,DT40 TDP1 CPT,RORg inh,TDP1 cell noCPT,12-LOX inh,ELG1 DNA repair,VP16 counter
CCn1cc(C(=O)N2CCCC2)c(=O)c2cc(S(=O)(=O)N3CCOCC3)ccc21,-22%,4.5µM*,28%,0%,3%,3%
COc1cc(C(c2c(C(=O)O)[nH]c3ccccc23)c2c(C(=O)O)[nH]c3ccccc23)ccc1OCc1ccccc1,-4%,-41%,7%,28µM*,16%,-14%
O=C(CSc1ccccn1)Nc1ccc2c(c1)C(=O)c1ccccc1C2=O,?,?,16µM*,?,?,?
CC(C)(C)OC(=O)N(CCc1ccccc1)Cc1ccc(OCc2cccc(NC(=O)/C=C/c3ccccc3)c2)cc1,-20%,/,-24%,-11%,/,/
O=C(NCc1cn[nH]c1-c1cccs1)c1cn(CCC2CCCCN2)nn1 (configuration not stated),/,/,/,0%,/,/
COc1ccc(CN(C(=O)c2ccc(C)cc2)c2cccc(N)c2)cc1,-19%,/,?,?,-4%,/
O=[N+]([O-])c1cc(S(=O)(=O)Oc2ccccc2)ccc1Cl,0.58µM*,/,0.58µM*,2%,/,/
COc1ccc(N2CC(c3noc(-c4cccc(OC)c4)n3)CC2=O)cc1 (configuration not stated),/,/,/,-8%,/,/
CCOC(=O)C1=C(C)NC2=C(C(=O)C(C(=O)OCC)C(c3ccco3)C2)C1c1ccccn1 (configuration not stated),-28%,1%,?,-11%,-18%,1%
Cc1cccc(N2CCN(CCCNC(=O)C3CCCN(c4ncnc5c4nc4n5CCCCC4)C3)CC2C)c1 (configuration not stated),?,13%,12µM*,-2%,12µM*,2%
COc1cc2c(cc1OC)C(COc1ccc3c(C)cc(=O)oc3c1)N(C(=O)c1cccc(C)c1)CC2 (configuration not stated),?,/,6.5µM*,?,/,/
Cn1nc(C2CCN(C(=O)C3CCC3)CC2)c2c1CCOC2,/,/,/,65%,/,/
C=CCn1c(=N)n(CC(O)COc2ccccc2OC)c2ccccc21 (configuration not stated),?,1%,?,6%,?,-4%
Cc1nn(C)c(Oc2ccc(Cl)cc2)c1C(=O)Nc1ccc(F)cc1F,?,19%,7.3µM*,-28%,-7%,0%
Fc1ccc(C2c3cccn3CCN2C(=S)Nc2cccc(Br)c2)cc1 (configuration not stated),?,8.9µM*,?,?,?,?
Cc1noc(C)c1NC(=O)N(C)C[C@H]1OCCCC[C@@H](C)Oc2ccc(NC(=O)c3ccccc3)cc2C(=O)N([C@H](C)CO)C[C@@H]1C,?,/,-19%,-10%,/,/
CCOc1ccccc1NC(=O)C(NCC1(N2CCCCC2)CCCCC1)c1ccccc1 (configuration not stated),?,-4%,16µM*,-30%,?,-10%
O=C(CCC(=O)N1CCN(c2ccccn2)CC1)c1cccs1,?,/,-19%,8%,?,/
CN1CCN(c2nc3c(c(=O)[nH]2)CCN(Cc2cc(Cl)ccc2F)CC3)CC1,/,/,/,13%,/,/
C[C@]1(O)CCN(C(=O)c2cn(C3CCC(N)CC3)nn2)C[C@@H]1O (some centres not stated),/,/,/,8%,/,/
O=C(NCCC(c1ccccc1)c1ccccc1)c1ccc[n+]([O-])c1,/,/,/,48%,/,/
O=C(c1ccc2cc[nH]c2c1)N1CCC(C(=O)N2CCCCC2)CC1,/,/,/,-11%,/,/
CCC(C)c1ccc(-c2csc(NC(=O)C3CCN(C(=O)c4ccoc4)CC3)n2)cc1 (configuration not stated),/,/,/,-19%,/,/
C[C@]12CC[C@@H]3c4ccc(OC(=O)c5ccccc5)cc4CC[C@H]3[C@@H]1CC[C@@H]2O,15µM*!,-2%,13µM*!,6%,16%,-13%
COc1ccc2c(c1OC)C(=O)OC2CC(=O)c1ccccc1 (configuration not stated),/,/,/,5%,/,/
SMILES,DT40 TDP1 CPT,RORg inh,TDP1 cell noCPT,12-LOX inh,ELG1 DNA repair,VP16 counter
COc1ccccc1NC(=S)N1CCCc2ccccc21,-22%,2.8µM*,-25%,?,?,-10%
CCC(CO)Oc1cc(NCc2ccccc2C(F)(F)F)c2ncn(C(C)C)c2c1 (configuration not stated),23µM*,/,16µM*,?,23µM*,/
NC(=NCc1ccccc1)NN=Cc1ccnc2ccccc12,21µM*,/,?,13µM*,/,/
Cc1csc(C)[n+]1CCC1CCCCC1,?,/,13µM*,/,/,/
COc1cc2c(cc1OC)C(SC)=NC1(CCCC1)C2,16µM*,0%,15µM*,-3%,19%,-5%
Cc1nn(CC(=O)Nc2ccccc2)c(C)c1S(=O)(=O)N1CCC(C)CC1,/,/,/,-33%,/,/
O=C(CN1C(=O)NC2(CCc3ccccc32)C1=O)c1ccc(Cl)cc1 (configuration not stated),-8%,/,?,-30%,2%,/
COc1ccc2sc(N(CCCN(C)C)C(=O)c3ccc(C(=O)c4ccccc4)cc3)nc2c1,16µM*,/,?,?,-8%,/
Fc1ccc(CNC(=S)Nc2ccc(OC(F)F)cc2)cc1,?,11µM*,?,?,-3%,?
COc1cc2c(C(=O)N3CCN(C)CC3)c(C)oc2cc1Br,0%,-21%,-13%,-8%,-5%,1%
CC(NC(=O)COc1ccc(NC(=O)C2CC2)cn1)c1cccs1 (configuration not stated),/,/,/,15%,/,/
O=C(Nc1nc2cc3c(cc2s1)OCCO3)C1=COCCO1,23µM*,1µM*,?,?,?,2.2µM*
CCOc1ccc(Nc2nc(N)c3ccccc3n2)cc1,7.3µM*,7.1µM*,?,0%,?,?
O=C(CSc1nc2ccc(Cl)cc2[nH]1)NC1CCCc2ccccc21 (configuration not stated),?,2%,21µM*,-24%,?,-4%
CC(Nc1nc(-c2ccc3c(c2)NC(=O)CO3)cs1)c1ccccc1 (configuration not stated),18µM*,?,26µM*,?,?,22%
CC(=O)NC(=S)Nc1ccc(NC(=O)COc2ccc(Cl)cc2Cl)cc1,?,6%,6.5µM*,0%,0%,-5%
O=C(/C=C/NNC(=O)c1ccccc1)c1ccc(Br)cc1,3.3µM*,?,4.6µM*,i,12%,3%
CCCN(CCC)S(=O)(=O)c1ccc2c(c1)CCCN2C(C)=O,-19%,-1%,?,-50%,12%,-15%
COc1ccc(/C=N\NC(=O)c2ccc(-c3ccccc3)cc2)cc1COC(C)=O,?,?,?,7%,-24%,-11%
O=C(Cc1sc(-c2ccccc2)nc1-c1ccccc1)Nc1ccccc1,?,-20%,?,0%,?,-16%
CCCC(=O)Nc1nnc(SCc2cc(=O)c3ccc(C)cc3[nH]2)s1,1.5µM*,/,0.73µM*,-15%,/,/

# From PubChem BioAssay
